Shown are actives, neighbours in structure and some others; about 19% of the full set was active somewhere.
TGFb SMAD3 inh – qHTS for Inhibitors of TGF-b; HepG2 CAGA-GFP TGF-b/SMAD3 reporter, GFP fluorescence, 18 h; TGF-beta stimulated, 500 pg/mL final; Potency, µM (doses to about 46.1 µM), inactives show at the highest dose activity, negative = inhibition, actives largely listed as inhibitors; actives 1.2% (n = 410,000); AID 588855, 2011; further: potency means the concentration at half of the fitted maximal effect; on the % scale 0 is the no-effect control and ±100 the full control effect; nearly all actives have a fitted effect of over 65% in size
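Inhibition was scored as loss of TGF-beta-induced (500 pg/mL final, 18 hours, 37 degrees C) GFP in HEPG2 cells carrying a CAGA-GFP reporter, in DMEM with 1% FBS. Well GFP was summed per cell; Activity was normalised to unstimulated and stimulated DMSO wells, then concentration-response fitting.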
HepG2 tox – qHTS for Inhibitors of TGF-b: Cytotox Counterscreen | HepG2 CAGA-GFP viability, ATP luminescence, 18 h | Potency, µM (titrated, usually from 46.1 µM), without a hit: at the top dose activity change, negative = cytotoxicity, actives largely listed as cytotoxic | actives 0.76% (n = 410,000); further: potency means the concentration at half of the fitted maximal effect
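HepG2 CAGA-GFP cells (1000/well, DMEM with 1% FBS) received compound, then TGF-beta at 500 pg/mL final, and were incubated 18 hours at 37 degrees C. Viability was read by CellTiter-Glo luminescence. Media-only wells were set as complete cell-killing and DMSO as no toxicity.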
DT40 TDP1 CPT – qHTS for Inhibitors of human tyrosyl-DNA phosphodiesterase 1 (TDP1): qHTS in cells in presence of CPT | actives 12% (n = 420,000) | chicken DT40 Tdp1-/-;hTDP1 cells + 20 nM CPT, ATP luminescence, 48 h | AID 686979, 2013 | Potency, µM (titrated, usually from 46.2 µM), for the others: at the top dose activity change, negative = growth inhibition, most hits filed as inhibitors; further: potency means the concentration at half of the fitted maximal effect; on the % scale 0 is the no-effect control and ±100 the full control effect; nearly all actives have a fitted effect of over 55% in size
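Chicken DT40 Tdp1-/- cells complemented with human TDP1, 400 cells/well, exposed to compounds plus 20 nM camptothecin for at least 48 h at 37 C; viability read as ATP content by CellTiter-Glo luminescence.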
S-ASM inh – Inhibitors of Secretory Acid Sphingomyelinase (S-ASM): qHTS; Potency, µM (doses to about 57.5 µM), for inactives: top-dose activity change, negative = inhibition, actives largely listed as inhibitors; Sphingomyelin phosphodiesterase (Homo sapiens), P17405; placental ASM, HMU-PC fluorogenic substrate, 60 min; actives 0.006% (n = 340,000); further: potency means the concentration at half of the fitted maximal effect
Target sequence (P17405 47-631 limits assumed): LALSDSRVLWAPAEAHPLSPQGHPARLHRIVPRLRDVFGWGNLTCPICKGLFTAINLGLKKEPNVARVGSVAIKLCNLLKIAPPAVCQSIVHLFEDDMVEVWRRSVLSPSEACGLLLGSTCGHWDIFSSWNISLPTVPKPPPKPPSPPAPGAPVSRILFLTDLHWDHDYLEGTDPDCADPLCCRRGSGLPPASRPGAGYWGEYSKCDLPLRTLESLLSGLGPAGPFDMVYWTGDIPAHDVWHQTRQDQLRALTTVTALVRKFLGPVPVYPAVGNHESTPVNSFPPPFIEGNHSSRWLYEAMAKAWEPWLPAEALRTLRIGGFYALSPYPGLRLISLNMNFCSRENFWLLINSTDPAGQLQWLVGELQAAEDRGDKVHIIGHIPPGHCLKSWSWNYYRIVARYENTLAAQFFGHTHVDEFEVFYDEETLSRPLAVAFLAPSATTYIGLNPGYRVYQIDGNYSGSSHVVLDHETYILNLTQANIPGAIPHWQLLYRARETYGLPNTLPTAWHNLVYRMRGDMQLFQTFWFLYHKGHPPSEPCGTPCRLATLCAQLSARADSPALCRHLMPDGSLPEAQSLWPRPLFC
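Human placenta-derived ASM preincubated with compound 10 min at room temperature, then reacted with 9 uM (final) fluorogenic HMU-PC substrate for 60 min at 37 C. Stop solution raises pH to 10; fluorescence read at Ex 386/Em 447 nm.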
IL-1B inflam inh – qHTS for Inhibitors of Inflammasome Signaling: IL-1-beta AlphaLISA Primary Screen | activity change, % at 57.5 µM | THP-1 LPS/ATP IL-1B secretion, AlphaLISA, 16 h; active compounds read low | actives 4.7% (n = 360,000); in the data active means activity change below about -50%; inconclusive means mostly about -30% to -49%; further: on the % scale 0 is the no-effect control and ±100 the full control effect
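Secreted IL-1B measured by AlphaLISA bead assay after 16 h compound exposure of THP-1 cells; compounds (final up to 57.5 uM) added 1 h before LPS (250 ng/mL) and ATP (1.25 mM) stimulation; lower signal means less secretion.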
DT40 TDP1 no CPT – qHTS for Inhibitors of human tyrosyl-DNA phosphodiesterase 1 (TDP1): qHTS in cells in absence of CPT. AID 686978, 2013. Potency, µM (top dose mostly 46.2 µM), for inactives: top-dose activity change, negative = growth inhibition, usual class: inhibitors. actives 15% (n = 420,000). DT40 Tdp1-/- hTDP1 cells, no CPT, ATP luminescence, 48 h; further: potency means the concentration at half of the fitted maximal effect; on the % scale 0 is the no-effect control and ±100 the full control effect; nearly all actives have a fitted effect of over 55% in size
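Compound effects on proliferation are scored in DT40 Tdp1-/-;hTDP1 cells in the absence of CPT. ATP levels (CellTiter-Glo luminescence) are recorded after a ≥48 hr, 37 °C incubation.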
The depositor's hits bear a star. Unless noted, the call rests on the fitted dose curve; in most records, active means well fitted curve in the direction sought with a large enough effect; inconclusive means small, poorly fitted or top-dose-only effect, or another doubt; inactive means no such curve, though single readings can be large; an effect the other way counts as inactive or inconclusive.

For CC(c1nc2ccccc2n1Cc1ccccc1)n1c(-c2cnccn2)nc2ccccc21 (centres undefined) the results were DT40 TDP1 CPT 15µM*, IL-1B inflam inh 24 and DT40 TDP1 no CPT 21µM*.
Screening CCCCCNC(=O)C1C(=O)Nc2ccccc2C(=O)N1c1c(C)cccc1C (centres undefined) returned DT40 TDP1 CPT 5%, IL-1B inflam inh 9 and DT40 TDP1 no CPT -20%.
CCOC(=O)C1=C(CC)Nc2ccccc2N/C1=N\S(=O)(=O)c1cccc(C(C)=O)c1 was read as TGFb SMAD3 inh -3%, HepG2 tox -4%, DT40 TDP1 CPT -29%, S-ASM inh 7%, IL-1B inflam inh 60 and DT40 TDP1 no CPT inconclusive.
For Cc1ccc([N+](=O)[O-])cc1N(CC(=O)Nc1ccc(S(=O)(=O)Nc2cccc(C(F)(F)F)c2)cc1)S(C)(=O)=O the results were TGFb SMAD3 inh -94%, HepG2 tox -91%, DT40 TDP1 CPT inconclusive, S-ASM inh -24%, IL-1B inflam inh -84* and DT40 TDP1 no CPT 18µM*.
For Cc1ccc(C2c3cccn3CCN2S(=O)(=O)c2ccc([N+](=O)[O-])cc2)cc1 (centres undefined) the results were TGFb SMAD3 inh -18%, HepG2 tox 0%, DT40 TDP1 CPT inconclusive and DT40 TDP1 no CPT 18µM*.
`O=C(NCc1ccccc1)NC1CC2CCC(C1)N2Cc1ccco1` (centres undefined) gave TGFb SMAD3 inh inconclusive, HepG2 tox 0%, DT40 TDP1 CPT 10%, S-ASM inh -1%, IL-1B inflam inh 3 and DT40 TDP1 no CPT -20%.
`O=S(=O)(Nc1ccc(Cl)cc1)c1cccc(S(=O)(=O)c2ccc(Cl)c(Cl)c2)c1` gave TGFb SMAD3 inh 14µM*, HepG2 tox -78%, DT40 TDP1 CPT inconclusive and DT40 TDP1 no CPT inconclusive.
`O=C(CN1CCOCC1)Nc1ccc(Cl)cn1` gave TGFb SMAD3 inh 8%, HepG2 tox 2%, DT40 TDP1 CPT 0%, S-ASM inh 1%, IL-1B inflam inh -16 and DT40 TDP1 no CPT 4%.
`COC(=O)c1ccccc1NC(=O)COc1ccccc1C(=O)Nc1ccccc1` gave TGFb SMAD3 inh inconclusive, HepG2 tox -27%, DT40 TDP1 CPT inconclusive and DT40 TDP1 no CPT inconclusive.
For NS(=O)(=O)c1ccc2nc(NC(=O)CS(=O)(=O)c3ccccc3)sc2c1 the results were TGFb SMAD3 inh -8%, HepG2 tox 2%, DT40 TDP1 CPT -2%, S-ASM inh -8%, IL-1B inflam inh -4 and DT40 TDP1 no CPT 8%.
For O=C(Nc1cccc(C(F)(F)F)c1)c1cc(-c2ccc(Cl)s2)nc2ccccc12 the results were TGFb SMAD3 inh -1%, HepG2 tox -10%, DT40 TDP1 CPT inconclusive and DT40 TDP1 no CPT inconclusive.
`O=C1C(Cc2ccccc2)Nc2ncnc(N3CCCCC3)c2N1Cc1ccccc1` (centres undefined) gave TGFb SMAD3 inh -1%, HepG2 tox -9%, DT40 TDP1 CPT inconclusive, S-ASM inh -5%, IL-1B inflam inh -11 and DT40 TDP1 no CPT inconclusive.
For CCC(C)c1ccc(-c2cc(C(=O)OCC(=O)Nc3cc(C)on3)c3ccccc3n2)cc1 (centres undefined) the results were TGFb SMAD3 inh 6%, HepG2 tox -22%, DT40 TDP1 CPT inconclusive, S-ASM inh 185%, IL-1B inflam inh 12 and DT40 TDP1 no CPT 16µM*.
Screening O=C(CN1C(=O)C2(SCC(=O)N2c2ccccc2)c2ccccc21)NCc1ccccc1Cl (centres undefined) returned TGFb SMAD3 inh -6% and HepG2 tox -12%.
For O=C(Nc1nc2n(n1)C(c1ccc(F)cc1)C=C(c1ccccc1)N2)c1ccc(Cl)cc1 (centres undefined) the results were TGFb SMAD3 inh 25%, HepG2 tox -5%, DT40 TDP1 CPT inconclusive and DT40 TDP1 no CPT 18µM*.
Screening COc1ccc(C(CNC(=O)c2cccc(S(=O)(=O)N3CCCC(C)C3)c2)N(C)C)cc1 (centres undefined) returned TGFb SMAD3 inh -21%, HepG2 tox -20%, DT40 TDP1 CPT inconclusive, S-ASM inh 1%, IL-1B inflam inh -55* and DT40 TDP1 no CPT -23%.
For CCCC[C@@H]1CC2=C(C(=O)OC(C)(C)O2)[C@@H](c2ccc(Cl)cc2)O1 the results were DT40 TDP1 CPT inconclusive, IL-1B inflam inh 5 and DT40 TDP1 no CPT inconclusive.
`COc1ccc2c(c1)nc(CN1CCN(CCO)CC1)n2C` gave TGFb SMAD3 inh -2%, HepG2 tox 10%, DT40 TDP1 CPT -8%, S-ASM inh 7%, IL-1B inflam inh 0 and DT40 TDP1 no CPT 24%.
`COc1ccc(CCC(=O)Nc2ccc(C)c(S(=O)(=O)N(C)C)c2)cc1OC` gave TGFb SMAD3 inh -1%, HepG2 tox -15%, DT40 TDP1 CPT inconclusive, S-ASM inh 1%, IL-1B inflam inh 18 and DT40 TDP1 no CPT 16µM*.
For COc1ccc(N(C(=O)COc2ccccc2OC)S(=O)(=O)c2ccc(C)cc2)cc1 the results were TGFb SMAD3 inh inconclusive, HepG2 tox -16%, DT40 TDP1 CPT -6%, S-ASM inh 0%, IL-1B inflam inh 37 and DT40 TDP1 no CPT -25%.
O=C(CSc1nnnn1C1CC2CCC1C2)Nc1ccnc2ccccc12 (centres undefined) was read as TGFb SMAD3 inh -13%, HepG2 tox -29%, DT40 TDP1 CPT 0.16µM*, S-ASM inh -7%, IL-1B inflam inh -18 and DT40 TDP1 no CPT 0.16µM*.
For CS(=O)(=O)c1ccc(C(=O)OCC(=O)NCc2cccs2)cc1[N+](=O)[O-] the results were TGFb SMAD3 inh 11µM*, HepG2 tox -106%, DT40 TDP1 CPT 5.8µM*, S-ASM inh -2%, IL-1B inflam inh -97* and DT40 TDP1 no CPT 4.6µM*.
Screening COc1ccc(OC)c(C(O)c2ncc(-c3cccc4ccccc34)[nH]2)c1 (centres undefined) returned TGFb SMAD3 inh -19%, HepG2 tox -22%, DT40 TDP1 CPT 18µM*, IL-1B inflam inh 46 and DT40 TDP1 no CPT 26µM*.
`Nc1no[n+]([O-])c1-c1ccccc1` gave TGFb SMAD3 inh 16%, HepG2 tox 1%, DT40 TDP1 CPT 9%, S-ASM inh 5%, IL-1B inflam inh 3 and DT40 TDP1 no CPT -2%.
`COc1ccc(CCNCC(=O)Nc2ccc(C)c(S(=O)(=O)N(C)C)c2)cc1` gave TGFb SMAD3 inh -5%, HepG2 tox -11%, DT40 TDP1 CPT -30%, S-ASM inh -1%, IL-1B inflam inh -76* and DT40 TDP1 no CPT 4.6µM*.

Source: PubChem BioAssay (National Center for Advancing Translational Sciences (NCATS))
